Calls of active or inactive are those of the source. The calls were made as follows: active = hit-call score of the fitted dose curve at least 0.9, where 1 is the maximum; inactive = score below 0.9.
molecular target: Cytochrome P450 2C19 (Homo sapiens) (UniProt P33261); assay: ERF_FR_ADME_hCYP2C19_Omeprazole: Eurofins (ERF) CYP450-related Enzyme Activity (ADME) Assay for CYP2C19, Omeprazole Substrate
Procedure: ERF_FR_ADME_hCYP2C19_Omeprazole is a biochemical, single-readout assay that uses extracted gene-proteins in a cell-free assay. Measurements were taken 0.16 hour after chemical dosing in a 96-well plate. See CYP2C19 inhibition (HLM, omeprazole substrate).ERF_FR_ADME_hCYP2C19_Omeprazole is an assay component calculated from the ERF_FR_ADME_hCYP2C19_Omeprazole assay. It is designed to measure enzyme activity using a type of enzyme reporter as detected by peak area response of 5-hydroxyomeprazole with HPLC-MS/MS technology.Data from the assay component ERF_FR_ADME_hCYP2C19_Omeprazole was analyzed at the assay endpoint, ERF_FR_ADME_hCYP2C19_Omeprazole, in the positive analysis fitting direction relative to acetonitrile as the negative control and baseline of activity. Using a type of enzyme reporter, loss-of-signal activity can be used to understand changes in enzymatic activity as they relate to gene CYP2C19. To generalize the intended target to other relatable targets, this assay endpoint is annotated to the cyp intended target family, where the subfamily is steroidogenesis-related.
Assay is performed using 0.5uM omeprazole, cells are pre-incubated for 5 minutes, and then 10 minutes incubation with NADPH at 37C. Test Sample Requirements: Minimum for 1) Screen: 100 ul of 10 mM stock -OR- 1 to 2 mg (pre-weighed). 2) Dose Response: 250 ul of 10 mM stock -OR- 1.5 to 2 mg (pre-weighed).

Sequence of Cytochrome P450 2C19 (Homo sapiens) (P33261 whole entry, looked up): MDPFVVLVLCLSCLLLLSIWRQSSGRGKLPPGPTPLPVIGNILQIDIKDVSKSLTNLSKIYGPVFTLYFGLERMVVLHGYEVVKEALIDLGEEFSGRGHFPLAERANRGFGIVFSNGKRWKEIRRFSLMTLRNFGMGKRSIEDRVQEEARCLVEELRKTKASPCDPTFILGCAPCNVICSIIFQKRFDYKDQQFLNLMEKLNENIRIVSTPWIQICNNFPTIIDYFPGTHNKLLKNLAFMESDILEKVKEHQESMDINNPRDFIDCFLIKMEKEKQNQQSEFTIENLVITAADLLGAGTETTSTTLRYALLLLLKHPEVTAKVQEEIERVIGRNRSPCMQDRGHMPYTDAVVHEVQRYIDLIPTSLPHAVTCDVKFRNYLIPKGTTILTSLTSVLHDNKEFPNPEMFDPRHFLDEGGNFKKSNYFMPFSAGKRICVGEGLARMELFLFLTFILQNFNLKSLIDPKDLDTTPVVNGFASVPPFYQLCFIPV

SMILES	AC50
O=C(/C=C/c1ccc(O)cc1)CC(=O)/C=C/c1ccc(O)cc1	1740 nM (active)

— PubChem BioAssay AID2284090 (EPA ToxCast)
